Several values for one entry are separate records, joined by “and”; a condition that tells them apart may be missing. Identical values can stand only once. Activity calls are given as the source filed them. A call without a number means that no potency is given here. Unless noted, the call rests on the fitted dose curve; in most records, active means well fitted curve in the direction sought with a large enough effect in the repeat runs; inconclusive means weak or mixed curves; inactive means no such curve, though single readings can be large; an effect the other way counts as inactive or inconclusive.
Experiments:
[1] = qHTS assay to identify small molecule antagonists of the thyroid receptor (TR) signaling pathway (AID 743065); further: nearly all actives have a fitted effect of over 55% in size; further: potency means the concentration at half of the fitted maximal effect
Summary of the method: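 GH3.TRE-Luc rat pituitary cells carrying two TR response elements driving luciferase were plated for 4 h, given compound plus 1 nM T3 (final), and incubated 23.5 h at 37 C. ONE-Glo luminescence measured reporter inhibition; CellTiter-Fluor fluorescence tracked cytotoxicity.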

[2] = tested on: thyroid hormone receptor (rat, GH3 cells); test: qHTS assay to identify small molecule agonists of the thyroid receptor (TR) signaling pathway (AID 743066; calls by dose curve)
[3] = biological target: Estrogen receptor (Homo sapiens) (UniProt P03372); test: qHTS assay to identify small molecule antagonists of the estrogen receptor alpha (ER-alpha) signaling pathway (AID 743069; active means well fitted curve in the direction sought with a large enough effect in the signal ratio in the repeat runs, not every such curve was filed as active; inconclusive means weak or mixed curves, or effect the other way; inactive means no such curve, though single readings can be large or run the other way; the % refers to the signal ratio; further: potency means the concentration at half of the fitted maximal effect)
Chain of Estrogen receptor (Homo sapiens) (P03372 whole entry, looked up): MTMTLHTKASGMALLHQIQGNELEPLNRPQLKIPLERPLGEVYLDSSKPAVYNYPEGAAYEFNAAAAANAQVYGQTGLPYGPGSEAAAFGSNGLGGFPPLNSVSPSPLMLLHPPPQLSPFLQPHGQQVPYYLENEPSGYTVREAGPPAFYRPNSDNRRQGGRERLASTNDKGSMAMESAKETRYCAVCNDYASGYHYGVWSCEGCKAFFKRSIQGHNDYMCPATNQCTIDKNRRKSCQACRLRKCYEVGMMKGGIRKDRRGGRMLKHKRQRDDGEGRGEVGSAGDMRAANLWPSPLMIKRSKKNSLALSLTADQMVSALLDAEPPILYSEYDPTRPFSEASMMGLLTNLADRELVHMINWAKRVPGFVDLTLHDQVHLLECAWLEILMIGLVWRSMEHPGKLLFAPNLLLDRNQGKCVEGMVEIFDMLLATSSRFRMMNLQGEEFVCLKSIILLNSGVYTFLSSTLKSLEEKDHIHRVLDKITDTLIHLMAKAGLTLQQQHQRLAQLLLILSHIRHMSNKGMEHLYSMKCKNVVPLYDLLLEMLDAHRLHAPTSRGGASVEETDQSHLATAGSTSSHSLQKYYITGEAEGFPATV
Summary of the method: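 HEK293 cells stably carrying an ER-alpha-UAS-bla beta-lactamase reporter were pre-cultured overnight in 2% charcoal-stripped FBS medium. Test compounds in DMSO were added together with 17beta-estradiol for 18 hr at 37C. Read-out was fluorescence after 2 hr with LiveBLAzer B/G FRET substrate at room temperature.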

[4] = qHTS assay to identify small molecule antagonists of the estrogen receptor alpha (ER-alpha) signaling pathway - cell viability counter screen (AID 743074; calls by dose curve; further: nearly all actives have a fitted effect of over 45% in size; further: potency means the concentration at half of the fitted maximal effect)
[5] = biological target: Estrogen receptor (Homo sapiens) (UniProt P03372); test: qHTS assay to identify small molecule agonists of the estrogen receptor alpha (ER-alpha) signaling pathway (AID 743075; calls by dose curve; further: potency means the concentration at half of the fitted maximal effect)
[6] = biological target: Estrogen receptor (Homo sapiens) (UniProt P03372); test: qHTS assay to identify small molecule agonists of the estrogen receptor alpha (ER-alpha) signaling pathway using the BG1 cell line (AID 743079); further: nearly all actives have a fitted effect of over 20% in size; further: potency means the concentration at half of the fitted maximal effect
[7] = qHTS assay to identify small molecule antagonists of the estrogen receptor alpha (ER-alpha) signaling pathway using the BG1 cell line (AID 743080; calls by dose curve;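 further: BG1 cells stimulated with 17beta-estradiol alongside compound; nearly all actives have a fitted effect of over 25% in size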; further: potency means the concentration at half of the fitted maximal effect)
Summary of the method: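 Readout is ONE-Glo luminescence, taken 30 min at room temperature after reagent addition, preceded by a CellTiter-Fluor viability read; BG1-Luc-4E2 cells had received compound and 17beta-estradiol for 21.5 h at 37 C.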

[8] = qHTS assay to identify small molecule antagonists of the estrogen receptor alpha (ER-alpha) signaling pathway using the BG1 cell line - cell viability counter screen (AID 743081);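 further: compound given together with 17beta-estradiol as the ER stimulus; nearly all actives have a fitted effect of over 45% in size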; further: potency means the concentration at half of the fitted maximal effect
[9] = biological target: Aromatase (Homo sapiens) (UniProt P11511); test: qHTS assay to identify aromatase inhibitors (AID 743083); further: nearly all actives have a fitted effect of over 55% in size; further: potency means the concentration at half of the fitted maximal effect
Chain of Aromatase (Homo sapiens) (P11511 whole entry, looked up): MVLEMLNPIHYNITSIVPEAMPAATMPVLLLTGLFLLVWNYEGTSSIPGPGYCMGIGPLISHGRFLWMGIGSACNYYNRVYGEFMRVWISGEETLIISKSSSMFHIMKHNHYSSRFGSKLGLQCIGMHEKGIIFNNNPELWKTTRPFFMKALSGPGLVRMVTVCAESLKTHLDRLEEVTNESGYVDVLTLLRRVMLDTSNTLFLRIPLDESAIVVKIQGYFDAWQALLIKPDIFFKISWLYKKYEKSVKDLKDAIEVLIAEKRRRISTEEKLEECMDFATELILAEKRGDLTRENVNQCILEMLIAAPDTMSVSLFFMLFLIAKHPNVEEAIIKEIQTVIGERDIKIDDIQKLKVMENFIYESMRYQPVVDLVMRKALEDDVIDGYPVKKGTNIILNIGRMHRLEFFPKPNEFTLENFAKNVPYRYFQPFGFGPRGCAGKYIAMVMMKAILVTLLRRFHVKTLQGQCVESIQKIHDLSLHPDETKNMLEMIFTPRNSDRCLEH

[10] = qHTS assay to identify aromatase inhibitors - cell viability counter screen (AID 743084);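 further: cells stimulated with testosterone during compound exposure; nearly all actives have a fitted effect of over 55% in size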; further: potency means the concentration at half of the fitted maximal effect

| Structure (SMILES) | Potency [1] | outcome [2] | Potency [3] | Potency [4] | Potency [5] | Potency [6] | Potency [7] | Potency [8] | Potency [9] | Potency [10] |
| --- | --- | --- | --- | --- | --- | --- | --- | --- | --- | --- |
| CCCCCCCCCCCCCN1CC(C)OC(C)C1 (centres undefined) | inactive | inactive | inactive | inactive | inactive | inactive | inactive | inactive | inactive | inactive |
| Oc1ccc(C2(c3ccc(O)cc3)c3ccccc3-c3ccccc32)cc1 | 15.4 µM (active) | inactive |  |  |  |  |  |  |  |  |
| CC(C)CCCCCOC(=O)c1ccccc1C(=O)OCCCCCC(C)C | inactive | inactive | inactive | inactive | inactive | inactive | inactive | inactive | inactive | inactive |
| Cc1ccc(OP(=O)(Oc2ccccc2)Oc2ccccc2)cc1 | inactive | inactive | inactive |  | inactive | 3.91 µM (active) | inactive | inactive | inactive | inactive |
| CC(C)OC(=O)C(O)(c1ccc(Cl)cc1)c1ccc(Cl)cc1 | 61.1 µM (active) | inactive | 38.9 µM [inhibitor] (active) | inactive | inactive | inactive | inactive | inactive |  | inactive |
| Cc1cc(C)c(C2=C(OC(=O)CC(C)(C)C)C3(CCCC3)OC2=O)c(C)c1 | inactive | inactive | inactive | inactive | inactive | inactive | inactive | inactive | inactive | inactive |
| N#C/C=C/C#N | 32.1 µM (active) | inactive | inactive | inactive | 45.7 µM [inconclusive] (active) | inactive |  | inactive | 28.6 µM (active) |  |
| CC(C)OS(C)(=O)=O | inactive | inactive | inactive | inactive | inactive | inactive | inactive | inactive | inactive | inactive |
| CC1(C)CC/C(=C/c2ccc(Cl)cc2)C1(O)Cn1cncn1 (centres undefined) | 54.2 µM (active) | inactive | inactive | inactive | inactive | inactive | inactive |  | inactive | inactive |
| ClC1=C(Cl)[C@]2(Cl)[C@H]3[C@H]([C@H]4C=C[C@H]3C4)[C@@]1(Cl)C2(Cl)Cl | 68.6 µM (active) | inactive | inactive | inactive | inactive | 27.3 µM (active) | inactive | inactive | inactive | inactive |
| O=c1ssc(Cl)c1Cl | 27.3 µM (active) | inactive | inactive | inactive |  | inactive | inactive |  | 15.4 µM (active) | 17.2 µM (active) |
| BrCBr | inactive | inactive | inactive | inactive | inactive | inactive | inactive | inactive | inactive | inactive |
| COP(=O)(OC)SCn1c(=O)oc2cc(Cl)cnc21 | inactive | inactive | inactive | inactive | inactive | inactive |  | inactive | 19.3 µM (active) |  |
| CC(C)CC(C)N (centres undefined) | inactive | inactive | inactive | inactive | inactive | inactive | inactive | inactive | inactive | inactive |
| CC1(C)CN=C(NN=C(/C=C/c2ccc(C(F)(F)F)cc2)/C=C/c2ccc(C(F)(F)F)cc2)NC1 | 12.2 µM (active) | inactive | 49 µM [cytotoxic] (active) | 43.6 µM (active) |  | 3.06 µM (active) |  | 61.1 µM (active) | 8.63 µM (active) | 13.7 µM (active) |
| ClC1=C(Cl)C2(Cl)C3C(Cl)C=CC3C1(Cl)C2(Cl)Cl (centres undefined) | 43.5 µM (active) and 54.5 µM (active) | inactive | inactive |  | inactive | inactive | inactive | inactive | 68.6 µM (active) | inactive |
| COC(=O)N(C(=O)N1CO[C@@]2(C(=O)OC)Cc3cc(Cl)ccc3C2=N1)c1ccc(OC(F)(F)F)cc1 | 11.8 µM (active) | inactive | 47.3 µM [cytotoxic] (active) | inactive |  |  | inactive | inactive |  | inactive |
| c1ccc2cc3c(cc2c1)-c1cccc2cccc-3c12 | inactive | inactive |  | inactive |  | inactive | 0.269 µM (active) |  | inactive |  |
| CC(=O)c1cc(C(C)(C)C)cc2c1CCC2(C)C | 48.6 µM (active) | inactive | inactive |  | inactive | inactive |  | inactive | 68.6 µM (active) |  |
| CC[C@H]1C[C@@H]2C[C@H]3c4[nH]c5ccc(OC)cc5c4CCN(C2)[C@@H]13 | 30.1 µM (active) | inactive |  | inactive | inactive | inactive | inactive | inactive | inactive | inactive |

Reference: PubChem BioAssay (Tox21)
